Among the test systems are HOP-92 NSCLC; K-562 leukemia; MALME-3M melanoma; RXF 393 renal; UACC-257 melanoma; SK-MEL-28 melanoma; SN12C renal; TK-10 renal; CAKI-1 renal; A498 renal; RPMI-8226 leukemia; OVCAR-3 ovarian; BT-549 breast; MDA-MB-435 melanoma; HCC-2998 colon.
Test in all cases: NCI-60 one-dose screen, 48 h (100 = growth as untreated, 0 = no growth, -100 = all killed)
Holding throughout (conditions): 10 µM

Where “and” joins values, the source holds several entries; their conditions need not be identical. Equal entries are not always repeated. Compounds without any hit were thinned out: in the full panel of roughly 83,000, 20% have a hit.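 Interpretation: 100, growth as untreated; towards 0, rising growth inhibition; 0, no net growth; 0 to -100, cell death. Compounds scoring below 10 were considered active.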 The source holds several records for some structures; these can differ, active in one and inactive in another. Calls of active or inactive are those of the source.

These results are taken from PubChem BioAssay (NCI).

Take `CC1=C(CN(O)C(N)=O)C2=C(C)C3(CC3)[C@@](C)(O)C(=O)C2=C1`: the growth is -21.1% (active) in the test on HOP-92 NSCLC; 95.4% (inactive) in the test with K-562 leukemia; -39.2% (active) with MALME-3M melanoma; -78.9% (active) in the test on RXF 393 renal; -14.7% (active) in the test on UACC-257 melanoma; -33% (active) in the test with SK-MEL-28 melanoma. Further, the growth in the test with SN12C renal is 15.4% (inactive); in the test with TK-10 renal it was -15% (active); in the test with CAKI-1 renal, -3.78% (active); in the test with A498 renal, -82% (active); in the test on RPMI-8226 leukemia it was 91.5% (inactive); with OVCAR-3 ovarian it was -26.9% (active). The growth in the test on BT-549 breast is -24.5% (active); in the test on MDA-MB-435 melanoma, -20.2% (active); with HCC-2998 colon, -53.2% (active).

With `COC1[C@@H]2C[C@H]3C(C)(C)O[C@@](C/C=C(/C)C(=O)O)(C2=O)[C@]32Oc3c(CC=C(C)C)c4c(c(O)c3C(=O)[C@H]12)C=CC(C)(C)O4` (some centres undefined), the growth in the test with HOP-92 NSCLC was -36.4% (active); in the test with K-562 leukemia it was 2.55% (active); with MALME-3M melanoma it was -90.2% (active); in the test on RXF 393 renal, -81.1% (active); with UACC-257 melanoma, -48.2% (active); with SK-MEL-28 melanoma, -61.4% (active). Also, the growth was -16.7% (active) in the test on SN12C renal; -67.8% (active) in the test with A498 renal; -17% (active) with RPMI-8226 leukemia; -90.6% (active) with OVCAR-3 ovarian; -3.07% (active) in the test with BT-549 breast; -58.2% (active) with MDA-MB-435 melanoma. Also, the growth in the test on HCC-2998 colon is -81.9% (active).

Take `C/C=C/CC(C)C(O)[C@H](NC(=O)[C@@H]1CCCN1C(=O)C(C)(C)NC(=O)CCCCCCCCC)C(=O)N[C@@](C)(CC)C(=O)N[C@@H](CCC(N)=O)C(=O)N[C@H](CCC(N)=O)C(=O)NC(C)(C)C(=O)N[C@@](C)(CC)C(=O)N[C@@H](CCC(N)=O)C(=O)N[C@H](CC(C)C)C(=O)N[C@H](CO)CC(C)C` (some centres undefined): the growth is 91.5% (inactive) and -58.8% (active) in the test with HOP-92 NSCLC; 90.4% (inactive) and 4.32% (active) in the test with K-562 leukemia; 93.8% (inactive) and -92.9% (active) in the test on MALME-3M melanoma; 129% (inactive) and -75.3% (active) in the test on RXF 393 renal; 108% (inactive) and -83% (active) with UACC-257 melanoma; 104% (inactive) and -100% (active) with SK-MEL-28 melanoma. Also, the growth in the test on SN12C renal is 101% (inactive) and -44.1% (active); with TK-10 renal it was 108% (inactive) and -53.4% (active); in the test with CAKI-1 renal it was 99.7% (inactive) and -21.7% (active); in the test with A498 renal, 97.3% (inactive) and -52.9% (active); in the test with RPMI-8226 leukemia, 103% (inactive) and -46.2% (active); with OVCAR-3 ovarian it was 8.27% (active). The growth was -79.6% (active) in the test with BT-549 breast; 105% (inactive) and -93.7% (active) in the test with MDA-MB-435 melanoma; 116% (inactive) and -19.6% (active) with HCC-2998 colon.

For the compound `CCC(C)[C@H]1C(=O)O[C@H](C(C)C)C(=O)N(C)[C@@H](C(C)C)C(=O)O[C@H](C(C)C)C(=O)N(C)[C@@H](C(C)C)C(=O)O[C@H](C(C)C)C(=O)N1C` (some centres undefined), the growth was -19% (active) in the test with HOP-92 NSCLC; 6.74% (active) with K-562 leukemia; 14.7% (inactive) with MALME-3M melanoma; 22% (inactive) in the test on RXF 393 renal; 34.4% (inactive) with SK-MEL-28 melanoma; 7.58% (active) in the test with SN12C renal. Also, the growth in the test on TK-10 renal was 8.22% (active); in the test with A498 renal, -8.55% (active); in the test on RPMI-8226 leukemia it was -25.6% (active); in the test on OVCAR-3 ovarian, 19.9% (inactive); with BT-549 breast, 14.2% (inactive); with MDA-MB-435 melanoma it was 20% (inactive). In the test on HCC-2998 colon, the growth is 32.3% (inactive).

On to `COc1cc(C)c(-c2ccc(OC)c(=O)cc2C)c(OC)c1OC`, for which the growth was 39.6% (inactive) and 85.5% (inactive) in the test on HOP-92 NSCLC; 6.36% (active) and 85.8% (inactive) with K-562 leukemia; 46.7% (inactive) and 95.3% (inactive) in the test on MALME-3M melanoma; -10.8% (active) and 115% (inactive) in the test with RXF 393 renal; 56.2% (inactive) and 97.6% (inactive) with UACC-257 melanoma; 47.9% (inactive) and 103% (inactive) in the test with SK-MEL-28 melanoma. The growth in the test with SN12C renal is 37.1% (inactive) and 98.3% (inactive); in the test with TK-10 renal it was 94.5% (inactive) and 94.2% (inactive); in the test on CAKI-1 renal, 39.6% (inactive) and 86.1% (inactive); in the test with A498 renal, -18% (active) and 86.9% (inactive); with RPMI-8226 leukemia, 15% (inactive) and 94.4% (inactive); in the test with BT-549 breast it was 15.7% (inactive) and 120% (inactive). Also, the growth with MDA-MB-435 melanoma is -4.07% (active) and 99.6% (inactive); in the test on HCC-2998 colon, 10.6% (inactive) and 114% (inactive).

Take `O=C(CCCc1ccc(N(CCCl)CCCl)cc1)OCc1ccccc1`: the growth in the test on HOP-92 NSCLC was 103% (inactive); with K-562 leukemia, 93.8% (inactive); in the test on MALME-3M melanoma it was 92% (inactive); in the test on RXF 393 renal it was 109% (inactive); in the test on UACC-257 melanoma, 94.1% (inactive); in the test with SK-MEL-28 melanoma, 101% (inactive). Also, the growth in the test on SN12C renal was 79.1% (inactive); with TK-10 renal, 107% (inactive); in the test on CAKI-1 renal, 73.7% (inactive); with A498 renal it was 98.5% (inactive); with RPMI-8226 leukemia, 96.3% (inactive); with BT-549 breast, 95.5% (inactive). Also, the growth with MDA-MB-435 melanoma was 94.4% (inactive); with HCC-2998 colon, 101% (inactive).

Regarding `N#Cc1nc(-c2ccccc2)oc1N1CCC(S(=O)(=O)F)CC1`, the growth is 94.2% (inactive) in the test on HOP-92 NSCLC; 103% (inactive) in the test with K-562 leukemia; 98.9% (inactive) in the test on MALME-3M melanoma; 92.3% (inactive) in the test with RXF 393 renal; 107% (inactive) in the test on UACC-257 melanoma; 104% (inactive) in the test on SK-MEL-28 melanoma. The growth was 100% (inactive) with SN12C renal; 113% (inactive) in the test with TK-10 renal; 100% (inactive) in the test with CAKI-1 renal; 108% (inactive) in the test on A498 renal; 101% (inactive) with RPMI-8226 leukemia; 108% (inactive) in the test on BT-549 breast. For the same compound, the figures for the growth in the test on MDA-MB-435 melanoma and with HCC-2998 colon were 98.8% (inactive) and 104% (inactive), respectively.

With `C/C=C\C(=O)O[C@@H]1CC2O[C@@H]3C=C(C)C(=O)C[C@]3(C)[C@]1(C)[C@]21CO1`, the growth in the test on HOP-92 NSCLC is -17.5% (active); in the test with K-562 leukemia, -6.67% (active); in the test with MALME-3M melanoma, -22.9% (active); with RXF 393 renal, -31.6% (active); with SK-MEL-28 melanoma, -20.9% (active); with SN12C renal it was -6.14% (active). Further, the growth with TK-10 renal was -19.4% (active); in the test on A498 renal, -30.2% (active); in the test on RPMI-8226 leukemia, -31.2% (active); in the test with OVCAR-3 ovarian, -3.17% (active); with BT-549 breast, -22.8% (active); in the test on MDA-MB-435 melanoma it was -34.3% (active). For the same compound, the growth in the test with HCC-2998 colon is -23.5% (active).

On to `CC(=O)O[C@@H]1C[C@H]2O[C@@H]3C=C(C)CC[C@]3(C)[C@]1(C)[C@]21CO1`, for which the growth is 16.8% (inactive) with HOP-92 NSCLC; 4.68% (active) with K-562 leukemia; 5.52% (active) in the test on MALME-3M melanoma; 4.11% (active) with RXF 393 renal; -1.27% (active) in the test on SK-MEL-28 melanoma; 20.7% (inactive) with SN12C renal. In addition, the growth was 66.6% (inactive) with TK-10 renal; 34.6% (inactive) with A498 renal; -14.7% (active) in the test on RPMI-8226 leukemia; 14.7% (inactive) in the test on OVCAR-3 ovarian; -14.3% (active) in the test with BT-549 breast; 2.02% (active) in the test with MDA-MB-435 melanoma. The growth with HCC-2998 colon is 8.92% (active).
